Molecules are shown by their SMILES. Activity calls are given as the source filed them. Unless noted, the rule behind the calls is not given here.

These results are taken from PubChem BioAssay.

Assay [1] in a line: compounds binding Alexa647 anti-His antibody – biochemical, small-molecule microarray, 635 nm fluorescence, artefact control for SMM control protein annotation, primary screen (AID 1128).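 Note: score merges feature fluorescence with signal-to-noise for each printed compound spot.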 The conditions noted are these: higher = more signal.
Assay [2] has as its system Human papillomavirus type 1a E7 protein (residues 1-88). In words: HPV1a E7 small-molecule binders, primary screen, biochemical, small-molecule microarray, residues 1-88, 635 nm (AID 1129). The conditions noted are these: small-molecule microarray binding, fluorescence 635 nm; higher = more signal.
For assay [3], the target named is Focal adhesion kinase 1 (Homo sapiens) (UniProt Q05397). Kind of assay: PTK2 protein binding on printed compound slides – biochemical, small-molecule microarray, 635/667 nm fluorescence, BSA, DTT, primary screen (AID 1130).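 Note: composite of spot emission at 667 nm and signal to noise over triplicate slides.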 The conditions noted are these: 635 nm fluorescence, higher = more signal.
Assay [4] relates to Fibrinogen (Alexa647-labelled). In words: Alexa647-fibrinogen binding to printed small molecules – biochemical, small-molecule microarray, 635/667 nm fluorescence, artefact control for SMM control-protein annotation, profiling panel (AID 1131).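 Note: z-score merges 667 nm fluorescence with per-spot signal-to-noise over triplicate slides.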 Particulars: fibrinogen-A647 binding fluorescence, higher = more signal.
The target of assay [5] is Follistatin (Homo sapiens) (UniProt P19883). In words: FST protein binding to printed compounds – biochemical, small-molecule microarray, 635/667 nm fluorescence, primary screen (AID 1132). The conditions noted are these: 635 nm fluorescence, higher = more signal.
The target in assay [6] is Fibroblast growth factor 2 (Homo sapiens) (UniProt P09038). In words: basic fibroblast growth factor binding to printed compounds – biochemical, small-molecule microarray, 635/667 nm fluorescence, primary screen (AID 1133). The conditions noted are these: FGF2, fluorescence 635/667, higher = more signal.
Assay [7] is described as follows: JC-1 mitochondrial potential readout, lung cancer cells – cell-based, A549, JC-1 fluorescence, basal, 24 h, 100 nL, profiling panel (AID 1138).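 Note: A549 lung adenocarcinoma cells under basal conditions with no added stimulus; test concentration not given here.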 Particulars: higher = more signal.
For the next assay, the system named is Lefty1. In words: Lefty1 protein binding to printed compounds – biochemical, small-molecule microarray, 635/667 nm fluorescence, primary screen (AID 1139). The conditions noted are these: fluorescence 635/667, higher = more signal.
Assay [8] relates to wheat germ agglutinin (Triticum aestivum), Alexa647-labelled. In words: Alexa647-WGA lectin binding to printed small molecules – biochemical, small-molecule microarray, 635/667 nm fluorescence, artefact control for SMM control-protein annotation, profiling panel (AID 1140).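 Note: score merges 667 nm feature emission with signal to noise over triplicate slides.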 The conditions noted are these: WGA-A647 binding, 635 nm fluorescence, higher = more signal.
The target of assay [9] is Luciferin 4-monooxygenase (Photinus pyralis) (UniProt P08659). In words: inhibition of purified Photinus pyralis luciferase – biochemical, luminescence, purified enzyme, 2006 set, primary screen (AID 1141).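 Note: cell-free assay with purified firefly luciferase at 100 ng per well in PBS; test concentration not given here.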 The conditions noted are these: purified firefly luciferase, SteadyGlo luminescence, 30 min; higher = more signal, called active from +8 up or from −8 down.
Assay [10] has as its system Wnt5a (protein binding on small-molecule microarray). In words: small molecules binding Wnt5a protein – biophysical, small-molecule microarray, 635/667 nm fluorescence, primary screen (AID 1142).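 Note: fluorescence read at 667 nm with signal to noise per printed feature.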 Particulars: 635 nm fluorescence, higher = more signal.
A short description of assay [11]: ATP-based viability of Huh7 replicon cells – cell-based, CellTiter-Glo luminescence, basal, 48 h, cytotoxicity control for HCV replication inhibitor project, primary screen (AID 1143).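 Note: Huh7 hepatoma cells carrying a hepatitis C replication reporter with no stimulus; test concentration not given here.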 The conditions noted are these: higher = more signal, called active from +8 up or from −8 down.
Assay [12] is described as follows: Pseudomonas biofilm growth suppression – PAO1 strain, BacTiter-Glo luminescence, LB-PBS, primary screen (AID 1144). The conditions noted are these: P. aeruginosa PAO1 biofilm, 12 h, higher = more signal.
Assay [13] in a line: basal CRE-LacZ reporter activity in PC12 – cell-based, unstimulated, primary screen (AID 1145). Particulars: no forskolin, luminescence, 4.5 h, higher = more signal, called active from +8 up or from −8 down.
Assay [14] can be described thus: forskolin-driven CRE-LacZ activity in PC12 – cell-based, CRE-LacZ reporter, forskolin-stimulated, primary screen (AID 1146).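 Note: PC12 cells with 6xCRE LacZ reporter stimulated by forskolin 10 µM; beta-galactosidase reporter signal reflecting CREB driven transcription.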 Particulars: luminescence, 4.5 h, higher = more signal, called active from +8 up or from −8 down.
The target of assay [15] is Streptavidin (Streptomyces avidinii) (UniProt P22629). In words: compounds binding control protein streptavidin – biophysical, small-molecule microarray, 635/667 nm fluorescence, artefact control for SMM compound annotation, primary screen (AID 1147).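 Note: signal reflects streptavidin binding to arrayed compounds as a control protein.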 The conditions noted are these: higher = more signal.
Assay [16] in a line: probe aInhba binding on compound microarray – biochemical, small-molecule microarray, 635/667 nm fluorescence, primary screen (AID 1148).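 Note: score merges 667nm spot fluorescence with signal-to-noise for antibody binding to printed compounds.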 The conditions noted are these: higher = more signal.
For assay [17], the target named is Torsin-1A (Homo sapiens) (UniProt O14656). In words: TOR1A wild-type binding on microarray – cell lysate, small-molecule microarray, lysate, 635/667 nm, primary screen (AID 1149). The conditions noted are these: COS7 hTOR1A-WT lysate, 635 nm fluorescence, higher = more signal.
Assay [18] has the same target. Kind of assay: torsin A mutant lysate binding on microarrays – cell lysate, small-molecule microarray, COS7 lysate, 635/667 nm fluorescence, primary screen (AID 1150).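 Note: score pools 667 nm emission and signal to noise measuring lysate protein binding.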 Particulars: COS7 hTOR1A mutant lysate, 635 nm fluorescence, higher = more signal.
The subject of assay [19] is Sonic hedgehog protein (Shh). Kind of assay: Sonic hedgehog microarray binding compounds – biochemical, small-molecule microarray, 635/667 nm fluorescence, primary screen (AID 1151).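 Note: Shh protein binding to compounds spotted on small-molecule microarray slides; score combines spot fluorescence intensity with signal-to-noise across triplicate slides.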 Particulars: 635 nm fluorescence, higher = more signal.

Torsin-1A (Homo sapiens), sequence (O14656 whole entry, looked up): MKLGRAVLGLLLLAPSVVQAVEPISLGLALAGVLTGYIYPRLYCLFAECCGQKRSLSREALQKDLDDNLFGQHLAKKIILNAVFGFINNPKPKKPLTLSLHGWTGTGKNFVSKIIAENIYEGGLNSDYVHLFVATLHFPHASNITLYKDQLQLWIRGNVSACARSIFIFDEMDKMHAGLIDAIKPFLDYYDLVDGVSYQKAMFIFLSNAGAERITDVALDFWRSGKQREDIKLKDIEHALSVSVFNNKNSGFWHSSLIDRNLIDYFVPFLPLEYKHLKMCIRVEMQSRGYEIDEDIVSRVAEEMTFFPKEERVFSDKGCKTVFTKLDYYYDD
Fibroblast growth factor 2 (Homo sapiens), sequence (P09038 whole entry, looked up): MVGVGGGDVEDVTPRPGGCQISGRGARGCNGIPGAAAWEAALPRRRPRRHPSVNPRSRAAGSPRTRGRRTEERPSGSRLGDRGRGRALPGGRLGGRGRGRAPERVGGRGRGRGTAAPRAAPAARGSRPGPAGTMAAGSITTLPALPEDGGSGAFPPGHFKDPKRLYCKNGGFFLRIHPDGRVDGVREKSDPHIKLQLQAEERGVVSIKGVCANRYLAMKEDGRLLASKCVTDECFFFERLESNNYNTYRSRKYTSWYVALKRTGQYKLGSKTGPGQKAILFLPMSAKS
Streptavidin (Streptomyces avidinii), sequence (P22629 whole entry, looked up): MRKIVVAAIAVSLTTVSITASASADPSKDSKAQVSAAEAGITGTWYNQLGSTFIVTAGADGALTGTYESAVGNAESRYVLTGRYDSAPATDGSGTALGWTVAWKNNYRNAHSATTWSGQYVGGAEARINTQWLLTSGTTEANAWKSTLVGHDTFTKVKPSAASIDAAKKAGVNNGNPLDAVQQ
Follistatin (Homo sapiens), sequence (P19883 whole entry, looked up): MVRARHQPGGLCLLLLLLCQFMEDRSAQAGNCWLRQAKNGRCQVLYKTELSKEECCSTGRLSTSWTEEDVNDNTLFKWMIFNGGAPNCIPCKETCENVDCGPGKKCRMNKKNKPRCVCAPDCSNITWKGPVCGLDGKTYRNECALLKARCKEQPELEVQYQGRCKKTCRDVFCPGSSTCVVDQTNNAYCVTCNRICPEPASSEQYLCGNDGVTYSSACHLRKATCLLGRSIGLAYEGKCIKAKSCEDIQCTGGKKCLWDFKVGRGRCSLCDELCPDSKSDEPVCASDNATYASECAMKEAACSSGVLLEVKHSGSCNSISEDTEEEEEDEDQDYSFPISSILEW
Luciferin 4-monooxygenase (Photinus pyralis), sequence (P08659 whole entry, looked up): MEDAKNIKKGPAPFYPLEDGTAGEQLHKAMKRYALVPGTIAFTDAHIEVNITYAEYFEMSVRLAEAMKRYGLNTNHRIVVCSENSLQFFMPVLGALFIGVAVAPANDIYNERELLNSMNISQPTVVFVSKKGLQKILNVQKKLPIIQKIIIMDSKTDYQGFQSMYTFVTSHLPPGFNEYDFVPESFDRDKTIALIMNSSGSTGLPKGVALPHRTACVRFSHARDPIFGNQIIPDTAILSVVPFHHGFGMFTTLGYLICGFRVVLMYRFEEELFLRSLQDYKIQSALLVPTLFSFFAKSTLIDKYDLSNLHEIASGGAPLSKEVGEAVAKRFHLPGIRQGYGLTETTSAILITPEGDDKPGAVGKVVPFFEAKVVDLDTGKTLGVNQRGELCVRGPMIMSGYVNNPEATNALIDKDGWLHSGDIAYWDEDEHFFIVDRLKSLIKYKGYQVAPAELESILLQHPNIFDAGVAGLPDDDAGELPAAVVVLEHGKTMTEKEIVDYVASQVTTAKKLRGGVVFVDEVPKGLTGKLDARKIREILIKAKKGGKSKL
Focal adhesion kinase 1 (Homo sapiens), sequence (Q05397 whole entry, looked up): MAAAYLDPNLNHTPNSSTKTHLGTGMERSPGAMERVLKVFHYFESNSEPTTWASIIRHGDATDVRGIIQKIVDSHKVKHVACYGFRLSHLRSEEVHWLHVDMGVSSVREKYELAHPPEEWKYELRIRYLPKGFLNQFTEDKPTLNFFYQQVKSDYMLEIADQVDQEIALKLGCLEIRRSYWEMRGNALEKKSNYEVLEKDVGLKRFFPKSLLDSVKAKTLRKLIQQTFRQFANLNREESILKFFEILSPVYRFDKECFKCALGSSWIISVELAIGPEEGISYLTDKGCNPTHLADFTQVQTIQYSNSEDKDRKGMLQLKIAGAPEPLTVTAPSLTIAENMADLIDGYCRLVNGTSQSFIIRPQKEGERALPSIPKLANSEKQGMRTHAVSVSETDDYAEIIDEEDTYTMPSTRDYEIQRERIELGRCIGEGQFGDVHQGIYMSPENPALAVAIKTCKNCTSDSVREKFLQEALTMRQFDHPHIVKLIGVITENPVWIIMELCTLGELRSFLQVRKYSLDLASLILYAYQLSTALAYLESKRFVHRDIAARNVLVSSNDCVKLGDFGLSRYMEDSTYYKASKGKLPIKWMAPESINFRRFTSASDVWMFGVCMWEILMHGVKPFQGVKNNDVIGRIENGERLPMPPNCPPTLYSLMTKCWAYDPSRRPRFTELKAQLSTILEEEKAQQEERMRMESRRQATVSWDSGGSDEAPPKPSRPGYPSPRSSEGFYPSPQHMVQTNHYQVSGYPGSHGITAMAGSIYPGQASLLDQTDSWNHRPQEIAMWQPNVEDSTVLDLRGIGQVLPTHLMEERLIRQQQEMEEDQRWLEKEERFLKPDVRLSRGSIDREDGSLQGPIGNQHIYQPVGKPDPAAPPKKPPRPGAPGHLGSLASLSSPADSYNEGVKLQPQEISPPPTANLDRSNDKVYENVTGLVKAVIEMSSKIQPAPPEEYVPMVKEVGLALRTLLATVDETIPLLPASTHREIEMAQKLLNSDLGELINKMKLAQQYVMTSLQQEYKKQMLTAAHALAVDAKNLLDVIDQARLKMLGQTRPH

With `CCC(CC)C(O)C1C=CC2C(=O)N(C)C(=O)C2N1N1CCCCC1` (stereo not given), the composite z-score is 2.05 in assay [1]; 1.23 in assay [2]; -0.0333 in assay [3]; 0.967 in [4]; 1.33 in assay [5]; 0.406 in assay [6]. For the same compound, the composite z-score in the assay with Lefty1 came to 0.831; in [8] it was 1.12; in [10], 0.323; in [15], 1.51; in assay [16], 0.3; with Torsin-1A (Homo sapiens) [17], 0.504. Moreover, the results for the composite z-score (in the assay with Torsin-1A (Homo sapiens) [18]; in assay [19]) were 0.844 and 0.959, respectively. Further, the z-score is 0.309 in [7]; -0.203 (inactive) in [9]; 0.374 (inactive) in assay [11]; -0.328 (inactive) in [12]; 0.0501 (inactive) in assay [13]; 1.06 (inactive) in [14].

With `C=C(CC1([C@@H](NP(=O)(c2ccccc2)c2ccccc2)[C@H]2C[C@@H]2CCN(C(=O)OCC)S(=O)(=O)c2ccc(C)cc2)CC1)c1ccccc1`, the composite z-score in [1] is 1.74; in assay [2], 1.22; in assay [3], 1.15; in assay [4], 0.781; in assay [5], 0.712; in assay [6], -0.804. The composite z-score with Lefty1 is -0.162; in assay [8], 0.593; in assay [10], 0.302; in assay [15], 1.27; in [16] it was 0.199; with Torsin-1A (Homo sapiens) [17], -0.423. Besides, the composite z-score with Torsin-1A (Homo sapiens) [18] was 0.0999; in assay [19] it was -1.18. Moreover, the z-score is 0.782 in assay [7]; 2.49 (inactive) in assay [9]; -3.37 (inactive) in assay [11]; 0.83 (inactive) in assay [12]; -0.196 (inactive) in assay [13]; 0.108 (inactive) in assay [14].

In the case of `COC(=O)[C@@]1(Cc2ccccc2)[C@H]2c3cc(C(=O)N4CCCC4)n(Cc4ccc(C(F)(F)F)nc4)c3C[C@H]2CN1C(=O)c1ccccc1`, the composite z-score in assay [1] was 0.472; in [2] it was 1.28; in assay [3], 1.23; in assay [4] it was 1.06; in assay [5] it was 0.778; in assay [6] it was -0.38. Further, the composite z-score was found to be 0.333 with Lefty1; 1.05 in assay [8]; 0.836 in assay [10]; 1.78 in assay [15]; 0.446 in [16]; 1.03 with Torsin-1A (Homo sapiens) [17]. In addition, the composite z-score with Torsin-1A (Homo sapiens) [18] was 0.774; in [19], -0.878. The z-score is 1.32 in assay [7]; 2.36 (inactive) in [9]; -2.97 (inactive) in assay [11]; 0.519 (inactive) in assay [12]; 0.0075 (inactive) in assay [13]; -0.611 (inactive) in assay [14].

As to `CCCC=C(CCC)[C@@H](NC(=O)c1ccco1)c1ccc(C(=O)OC)cc1`, the composite z-score in assay [1] was 1.24; in [2], 1.26; in assay [3] it was 0.601; in [4], 0.984; in assay [5], 0.649; in assay [6], -0.181. The composite z-score in the assay with Lefty1 was found to be 0.119; in assay [8], 1.31; in assay [10], 0.22; in assay [15], 1.92; in assay [16], 0.218; in the assay with Torsin-1A (Homo sapiens) [17] it was 0.0918. Besides, the composite z-score was 0.918 with Torsin-1A (Homo sapiens) [18] and -0.276 in assay [19]. The z-score was -1.67 in assay [7]; 2.66 (inactive) in assay [9]; -3.84 (inactive) in assay [11]; 0.737 (inactive) in [12]; 0.0143 (inactive) in [13]; 0.514 (inactive) in assay [14].

For `CCCCC(O)C1C=CC2C(=O)NC(=O)C2N1Nc1ccc(Cl)cc1Cl` (stereo not given), the composite z-score was 2.42 in assay [1]; 0.32 in [2]; 0.474 in [3]; -0.0628 in assay [4]; 0.413 in assay [5]; -0.596 in assay [6]. For the same compound, the composite z-score is -0.654 in the assay with Lefty1; 0.87 in assay [8]; -0.188 in assay [10]; 0.27 in [15]; 0.166 in assay [16]; -0.58 in the assay with Torsin-1A (Homo sapiens) [17]. For the same compound, the results for the composite z-score (with Torsin-1A (Homo sapiens) [18]; in assay [19]) were 0.571 and -0.614, respectively. The z-score in [7] was -1.16; in assay [9], -1.31 (inactive); in assay [11], -1.19 (inactive); in assay [12] it was -0.441 (inactive); in [13], 0.819 (inactive); in assay [14], -0.123 (inactive).
